Inconclusive results are not listed. A number with no mark means an inactive call. Active and inactive are the calls of the source. Rule as the data show it: active = fluorescence slope change above about 50%; inconclusive = mostly about 31% to 49%; inactive = weaker than that.

Sequence of ATP-dependent translocase ABCB1 (Homo sapiens) (P08183 whole entry, looked up): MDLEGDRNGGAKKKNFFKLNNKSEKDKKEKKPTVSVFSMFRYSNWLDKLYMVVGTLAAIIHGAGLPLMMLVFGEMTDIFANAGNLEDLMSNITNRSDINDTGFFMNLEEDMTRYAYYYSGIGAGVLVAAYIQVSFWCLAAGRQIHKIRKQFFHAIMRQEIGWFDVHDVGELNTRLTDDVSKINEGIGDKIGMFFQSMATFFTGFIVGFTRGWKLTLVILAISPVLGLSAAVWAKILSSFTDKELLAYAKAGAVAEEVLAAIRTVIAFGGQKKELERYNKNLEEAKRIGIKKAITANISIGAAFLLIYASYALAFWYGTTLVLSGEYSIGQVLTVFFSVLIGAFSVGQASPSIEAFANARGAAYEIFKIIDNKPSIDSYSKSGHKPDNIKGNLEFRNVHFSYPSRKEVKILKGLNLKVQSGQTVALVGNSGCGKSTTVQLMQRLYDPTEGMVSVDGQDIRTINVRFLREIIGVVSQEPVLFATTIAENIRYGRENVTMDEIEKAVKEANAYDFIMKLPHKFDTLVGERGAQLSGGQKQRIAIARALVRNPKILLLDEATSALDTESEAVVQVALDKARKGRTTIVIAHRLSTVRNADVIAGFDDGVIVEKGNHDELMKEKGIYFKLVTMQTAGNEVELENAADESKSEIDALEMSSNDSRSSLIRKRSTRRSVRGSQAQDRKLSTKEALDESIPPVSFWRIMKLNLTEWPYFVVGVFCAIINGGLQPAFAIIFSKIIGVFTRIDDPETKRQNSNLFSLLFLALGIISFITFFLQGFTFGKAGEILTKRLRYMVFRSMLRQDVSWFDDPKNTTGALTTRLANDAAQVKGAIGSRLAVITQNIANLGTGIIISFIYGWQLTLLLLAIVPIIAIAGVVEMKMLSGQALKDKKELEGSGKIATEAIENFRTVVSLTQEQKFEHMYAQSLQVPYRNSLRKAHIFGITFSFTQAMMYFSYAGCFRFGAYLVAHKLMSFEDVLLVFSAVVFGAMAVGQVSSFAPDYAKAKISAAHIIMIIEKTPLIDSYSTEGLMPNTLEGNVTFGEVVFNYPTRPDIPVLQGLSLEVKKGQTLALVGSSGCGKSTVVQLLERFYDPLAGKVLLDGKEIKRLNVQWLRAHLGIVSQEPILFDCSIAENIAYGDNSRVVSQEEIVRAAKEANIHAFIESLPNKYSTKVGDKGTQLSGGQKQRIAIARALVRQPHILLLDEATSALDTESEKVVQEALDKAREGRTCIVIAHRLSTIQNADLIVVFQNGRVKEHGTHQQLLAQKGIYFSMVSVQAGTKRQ

This assay concerns the target ATP-dependent translocase ABCB1 (Homo sapiens) (UniProt P08183). Briefly: P-glycoprotein substrate transport blockade – cell-based (AID 377). The conditions noted are these: MDR1-expressing cells, fluorescent substrate accumulation slope; stronger effect = higher value; concentration not given here.
Turning to `COc1ccc2nc(S(=O)Cc3ncc(C)c(OC)c3C)[nH]c2c1` (centres undefined), the fluorescence slope change is 50.5% (active).

On to `COC(=O)Nc1nc2ccc(C(=O)c3cccs3)cc2[nH]1`, for which the fluorescence slope change was 103% (active).

Regarding `Nc1ncnc2c1ncn2[C@@H]1O[C@H](COP(=O)(O)O)[C@@H](O)[C@H]1O`, the fluorescence slope change was 73% (active).

For the compound `COc1cc(C(=O)OCCCN2CCCN(CCCOC(=O)c3cc(OC)c(OC)c(OC)c3)CC2)cc(OC)c1OC`, the fluorescence slope change was 100% (active).

Consider `NC(N)=NC(=O)Cc1c(Cl)cccc1Cl`, for which the fluorescence slope change is 82% (active).

For `CCOC(=O)OC(C)OC(=O)[C@@H]1N2C(=O)[C@@H](NC(=O)[C@H](N)c3ccccc3)[C@H]2SC1(C)C` (some centres undefined), the fluorescence slope change is 97.9% (active).

As to `C[C@]12C=CC(=O)C=C1CC[C@H]1[C@@H]3C[C@@H](O)[C@](O)(C(=O)CO)[C@@]3(C)C[C@H](O)[C@@]12F`, the fluorescence slope change was 27%.

In the case of `COc1cc(OC)c(C(=O)CCCN2CCCC2)c(OC)c1`, the fluorescence slope change is 82.5% (active).

For the compound `CN1CCN(C2=Nc3ccccc3Oc3ccc(Cl)cc32)CC1`, the fluorescence slope change was 163% (active).

As to `CCOC(=O)C1=C[C@]2(CC)CCCN3CCc4c(n1c1ccccc41)[C@@H]32`, the fluorescence slope change was 107% (active).

For `CC1CC(OC(=O)C(O)c2ccccc2)CC(C)(C)N1C` (centres undefined), the fluorescence slope change was 23.1%.

With `CCN(CCCc1ccccc1)CCCc1ccccc1`, the fluorescence slope change is 72.6% (active).

With `COc1cc2nc(N3CCN(C(=O)C4COc5ccccc5O4)CC3)nc(N)c2cc1OC` (centres undefined), the fluorescence slope change was 75.1% (active).

Turning to `CC(=O)[C@@]1(O)CC[C@H]2[C@@H]3C[C@H](C)C4=CC(=O)C=C[C@]4(C)[C@@]3(F)[C@@H](O)C[C@@]21C`, the fluorescence slope change was 10.7%.

For the origin of these results see PubChem BioAssay.
